# Screens (PubChem)
# Compounds with a hit are over-represented: about 4.6% of the library has one in this group of screens.
# ABHD5 PLIN5 PPI: ABHD5-PLIN5 interaction inhibitors, primary screen, cell lysate, split luciferase complementation, luminescence; Perilipin-5 (Homo sapiens) + 1-acylglycerol-3-phosphate O-acyltransferase ABHD5 (Homo …; Split G. princeps luciferase complementation, 4 h; inhibition, % at 4 µM; 360,000 compounds, 0.78% hits;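 active = inhibition above the mean inhibition across every tested compound plus 3 SD, cut at about 22% in these data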;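 also: 0% = DMSO only wells and the 100% control is not disclosed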
# CF NFkB inh: inhibitors of PAF-induced NF-kB signaling, primary screen, cell-based, GFP fluorescence, uHTS | KKLEB NF-kB-GFP reporter, GFP fluorescence overnight | inhibition, % at 5 µM | 360,000 compounds, 0.86% hits | AID 588850, 2011;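 active = at least 50% inhibition at 5 µM, scaled per plate between neutral and stimulator controls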;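 also: PAF is a Pseudomonas aeruginosa culture filtrate used as stimulus; plate controls were PAF-stimulated DMSO wells for no effect and unstimulated DMSO wells for full effect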
# KKLEB tox: cytotoxicity in KKLEB CF airway cells, primary screen, cytotoxicity control for CF NF-kB inhibitor project, cell-based, uHTS, fluorescence assay plates. KKLEB CF airway cells viability, ATPlite luminescence, overnight; stronger effect = lower value; cells stimulated with P. aeruginosa culture filtrate. activity change (cytotoxicity), % at 5 µM. 360,000 compounds, 0.36% hits. AID 602141, 2011;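 active = corrected activity change at or below -50% at 5 µM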
# HIF-2a block: HIF-2a reporter inhibitors, primary screen, luminescence, 786-0 RCC cells; 360,000 compounds, 0.72% hits; inhibition, % at 18.8 µM; 786-0 RCC cells HIF-2a reporter, luciferase luminescence, overnight; AID 624352, 2012;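 active = inhibition of the luminescence signal of 40% or more relative to plate controls, in a single-dose primary screen at 18.75 µM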
# Peg3 promoter: Peg3 promoter-driven luciferase inhibitors, primary screen, cell-based, HeLa, luciferase luminescence; HeLa PEG-Prom luciferase reporter, overnight; inhibition, % at 20 µM; 360,000 compounds, 1.7% hits;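 active = inhibition of at least 50% at 20 µM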
# Mdm2-MdmX inh: inhibitors of human Mdm2-MdmX association, primary screen, cell-based, luminescence, split luciferase, SaOS-2, uHTS | Protein Mdm4 (Homo sapiens) + E3 ubiquitin-protein ligase Mdm2 (Homo sapiens), … | SaOS-2 split-luciferase Mdm2/MdmX complementation | inhibition, % at 8 µM | 330,000 compounds, 3% hits | AID 485346, 2010;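 active = inhibition of at least 50% at 8 µM in the primary screen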
# Mdm2-MdmX conf: Mdm2-MdmX complex disruptors, retested hits, confirmation, luminescence, single concentration. shares compounds with Mdm2-MdmX inh. Mdm2-MdmX binding, luminescent assay. inhibition, % at 8 µM. 10,000 compounds, 55% hits. AID 489028, 2010; in the data active = inhibition above about 40%
# Full FLuc ctr: full-length luciferase signal inhibition, confirmation, counter-screen for Mdm2/MdmX interaction inhibitor project, cell-based, single concentration, SaOS-2; inhibition, % at 8 µM; 6,200 compounds, 77% hits; SaOS-2 full-length luciferase counterscreen, luminescence; shares compounds with Mdm2-MdmX inh;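 active = mean inhibition at 8 µM reaching about 37%, which flags the compound as non-specific, limit read from the data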;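 also: p53-null SaOS-2 cells with luciferase driven by a doxycycline-inducible promoter; compound on cells about two nights before reading with doxycycline added after day one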
# * marks the source's active call; other numbers are inactive results; x = not tested or not shown.
SMILES,ABHD5 PLIN5 PPI,CF NFkB inh,KKLEB tox,HIF-2a block,Peg3 promoter,Mdm2-MdmX inh,Mdm2-MdmX conf,Full FLuc ctr
Cn1nc(-c2ccc(Cl)cc2)c2cc(C(=O)N3CCN(c4ccccn4)CC3)sc21,-3,-64,7,3,36,55*,16,x
CCN1CCN(c2cc(C)c3cc(NC(=O)c4ccc(C)c(C)c4)ccc3n2)CC1,3,-3,0,-138,-64,67*,16,x
O=c1c(Cl)nc2cc(Cl)ccc2n1CCNc1ncc(C(F)(F)F)cc1Cl,7,-10,2,18,25,97*,43*,7
COc1cccc(C(NC(C)=O)c2ccc3cccnc3c2O)c1 (stereo not drawn),1,-10,19,16,47,82*,80*,29
CCCNC(=O)c1cc(C2CCCCN2C(=O)c2cc(OC)c(C)c(OC)c2)on1 (stereo not drawn),7,1,-2,5,15,x,x,x
COc1cc(OC)c2c(-c3cccc(-c4ccc(NC(C)=O)cc4)c3)cc(=O)oc2c1,10,42,-7,-40,-112,60*,63*,79*
CC(=O)OCC(=O)C1(O)CCC2C3CC(C)C4=CC(=O)C=CC4(C)C3=CCC21C (stereo not drawn),0,45,5,21,-1,x,x,x
CCOc1ccc(NC(=O)c2ccc(NC(=O)CSc3nc4ccccc4c(=O)[nH]3)cc2)cc1,6,-25,-2,5,22,56*,14,x
CCCCCCN(C(=O)CCCCCN1C(=O)NC(c2cccc([N+](=O)[O-])c2)C(C(=O)OCc2ccccc2)=C1C)C(C(=O)NCCCC)c1ccc(OCC(=O)OC)c(C(=O)OC)c1 (stereo not drawn),x,x,x,x,x,85*,-14,x
O=C(COC(=O)c1ccc(Cl)nc1)Nc1ccc2c(c1)OCCO2,-3,-6,14,-12,-4,-2,x,x
O=C1c2ccc3c4c(ccc(c24)C(=O)N1c1ccc(O)cc1)C(=O)N(c1ccc(O)cc1)C3=O,-2,-21,6,12,0,63*,17,x
COc1ccccc1CNC(=O)C(=O)Nc1ccc(C(=O)N2CCC(C)CC2)cc1,-5,2,-2,3,-2,23,x,x
CCCCN(CC)CCNC(=O)c1nn(-c2ccc(OC)cc2)c(=O)c2c1c1ccccc1n2C,-3,7,-2,15,19,38,x,x
CC(C)(C)C(=O)/C(=C\c1ccc([N+](=O)[O-])cc1)n1cncn1,x,x,x,x,x,99*,100*,2
O=C(Nc1ccc(S(=O)(=O)N2CCCC2)cc1)C1CC(=O)N(CCc2ccc(F)cc2)C1 (stereo not drawn),0,5,-9,11,9,11,x,x
NNC(=O)c1cc(NS(=O)(=O)c2cccs2)cc(NS(=O)(=O)c2cccs2)c1,5,2,9,11,6,-11,x,x
COc1ccc(OC)c(NC(=O)C(C)N2c3cccc4cccc(c34)S2(=O)=O)c1 (stereo not drawn),0,2,-3,2,24,12,x,x
O=C(NNc1nc(-c2ccc(F)cc2)cs1)c1ccccc1,-4,-10,-3,-3,37,62*,49*,50*
O=C(O)C1(Nc2ccc(Br)cc2)CCCC1,1,-9,1,10,2,x,x,x
COc1ccc(-c2csc(NC(=S)NC(=O)c3ccc4ccccc4c3)n2)cc1OC,7,30,-28,-18,-4,78*,11,x
CN(Cc1c(C(=O)N/N=C/c2ccc(F)cc2)nnn1-c1nonc1N)C1CCCCC1,10,3,-8,5,2,3,x,x
CC(=O)Nc1cccc(NC(=O)CCN2C(=O)c3ccccc3S2(=O)=O)c1,19,-13,6,-7,3,10,x,x
COc1ccc2[nH]c(C(=O)N3CCC(CO)(Cc4cccc(C(F)(F)F)c4)CC3)c(C)c2c1,2,0,-4,19,20,29,x,x
CN1CCN(C(=O)c2ccc3c(c2)N(C)C(=O)/C(=C/c2cccc(Cl)c2)S3)CC1,-2,2,11,0,7,46,x,x
Cc1ccccc1-c1nc(CN2CCC(C(=O)NCCC3=CCCCC3)CC2)c(C)o1,-11,22,-19,-5,33,58*,34,76*
SMILES,ABHD5 PLIN5 PPI,CF NFkB inh,KKLEB tox,HIF-2a block,Peg3 promoter,Mdm2-MdmX inh,Mdm2-MdmX conf,Full FLuc ctr
COc1cc(OC)c(C(=O)O/N=C(\N)c2ccc(C)cc2)cc1OC,5,-22,12,-69,-18,69*,43*,104*
COc1ccc(C2=NN(C(=O)c3ccco3)C(c3cc4ccccc4nc3Cl)C2)cc1 (stereo not drawn),x,x,x,x,x,82*,8,x
COc1cc(NC(=O)Nc2nc(C(N)C3CCCCC3)cs2)cc(OC)c1OC (stereo not drawn),8,6,10,4,25,x,x,x
Cc1cccc(-c2nnn3c2nc(NCCc2ccc(S(N)(=O)=O)cc2)c2ccccc23)c1,0,36,-52*,-6,4,67*,50*,74*
COc1cc(/C=C2/SC(=S)N(CCC(=O)Nc3ccc(C(=O)O)cc3)C2=O)cc(OC)c1OC,-2,21,6,8,-3,14,x,x
Cc1cc(NC(=O)CCS(=O)(=O)c2nc(-c3ccccc3)cc(C(F)(F)F)n2)no1,42*,76*,-33,65*,106*,88*,78*,43*
COc1ccc(-c2cc(-c3cccs3)c(C#N)c(SCC(=O)NCc3ccccc3OC)n2)cc1,2,9,0,16,7,84*,30,x
CC(Nc1nc(-c2ccccc2)nc2ccccc12)c1ccccc1 (stereo not drawn),-6,12,-9,-16,11,13,x,x
O=[N+]([O-])c1ccc(O)c(/C=N\N=C2c3ccccc3-c3ccccc32)c1,-1,48,-51*,-34,22,93*,91*,46*
CC(C)C#Cc1ccc2c(c1)O[C@@H](CN(C)S(=O)(=O)c1cn(C)cn1)[C@@H](C)CN([C@H](C)CO)S2(=O)=O,-8,-16,6,-7,-4,x,x,x
